In ChEMBL document CHEMBL4296182, “CO-ADD screening of NIH NCI Diversity Set V” one finds Inhibition data, which are given here for 25 compounds.

For part of these data: Measured potencies and affinities stand elsewhere.

One assay concerns Staphylococcus aureus. Briefly: Antibacterial activity against Staphylococcus aureus MRSA ATCC 43300 (CO-ADD:GP_020); MIC in CAMBH media using NBS plates, by Resazurin F(560/590). It counts as functional. Particulars: Concentration 20 uM, ASSAY_TEST Inhibition of Bacterial Growth, detection method Resazurin, Fluorescence (ex560/em590), MEDIA CAMHB, plate type 384well, CORNING #3640, time 18 hr. (The colour change of resazurin is a common sign of viable cells or microbes.)

The subject of another assay is Acinetobacter baumannii. Briefly: Antibacterial activity against Acinetobacter baumannii ATCC 19606 (CO-ADD:GN_034); MIC in CAMBH media using NBS plates, by Resazurin F(560/590). It counts as functional. The conditions noted are these: Concentration 20 uM, ASSAY_TEST Inhibition of Bacterial Growth, detection method Resazurin, Fluorescence (ex560/em590), MEDIA CAMHB, plate type 384well, CORNING #3640, time 18 hr.

Another assay concerns Escherichia coli. Briefly: Antibacterial activity against Escherichia coli ATCC 25922 (CO-ADD:GN_001); MIC in CAMBH media using NBS plates, by Resazurin F(560/590). The conditions noted are these: Concentration 20 uM, ASSAY_TEST Inhibition of Bacterial Growth, detection method Resazurin, Fluorescence (ex560/em590), MEDIA CAMHB, plate type 384well, CORNING #3640, time 18 hr. It is filed as functional.

The test system of another assay is Klebsiella pneumoniae. Particulars: Concentration 20 uM; ASSAY_TEST Inhibition of Bacterial Growth; detection method Absorption (OD600); MEDIA CAMHB; plate type 384well; NBS; CORNING #3640; time 18 hr.
For the next assay, the system named is Candida albicans. Particulars: 20 µM.
In the next assay the test system is Cryptococcus neoformans. The conditions noted are these: Concentration 20 uM; ASSAY_TEST Inhibition of Fungal Growth; detection method Resazurin; Absorption (OD600-OD570); plate type 384well; NBS; CORNING #3640.

As to `O=C(Nc1ccc(Cl)c(Cl)c1)Nc1ccccc1O`, the Inhibition (in general, the change of the read-out against control, counted positive when it falls) in the assay with Staphylococcus aureus is -10.29%; with Acinetobacter baumannii it was 0.1%; in the assay with Escherichia coli, -13.39%; in the assay with Klebsiella pneumoniae, 5.08%; with Candida albicans, 3.05%; in the assay on Cryptococcus neoformans, 15.14%.
`CC12CCC(C(NC(=S)NN)C1=O)C2(C)C` (stereo not given): the Inhibition is 2.53% with Staphylococcus aureus; -10.15% with Acinetobacter baumannii; 7.86% in the assay on Escherichia coli; 9.19% in the assay with Klebsiella pneumoniae; 1.53% in the assay on Candida albicans; -9.53% with Cryptococcus neoformans.
On to `c1ccc(-c2cn3ccccc3n2)cc1`, for which the Inhibition in the assay with Staphylococcus aureus is 26.82%; in the assay on Acinetobacter baumannii it was -4.96%; in the assay on Escherichia coli, 13.79%; in the assay with Klebsiella pneumoniae, 17.46%; in the assay on Candida albicans, -0.09%; in the assay with Cryptococcus neoformans, -2.58%.
Consider `N#CCS(=O)(=O)c1cccc[n+]1[O-]`, for which the Inhibition is 7.02% in the assay with Staphylococcus aureus; -20.49% in the assay on Acinetobacter baumannii; 18.56% in the assay with Escherichia coli; 15.26% with Klebsiella pneumoniae; 4.91% in the assay with Candida albicans; -4.09% in the assay on Cryptococcus neoformans.
Take `NCCN1CCNCC1`: the Inhibition is -1.38% in the assay with Staphylococcus aureus; -9.37% with Acinetobacter baumannii; 9.81% with Escherichia coli; 11.04% with Klebsiella pneumoniae; 1.05% in the assay on Candida albicans; 4.22% with Cryptococcus neoformans.
Turning to `NC(=O)Oc1cccc(OC(N)=O)c1`, the Inhibition in the assay with Staphylococcus aureus is 9.68%; in the assay on Acinetobacter baumannii, -13.95%; in the assay on Escherichia coli, 4.31%; in the assay with Klebsiella pneumoniae it was 5.21%; in the assay on Candida albicans it was 2.21%; in the assay on Cryptococcus neoformans, -9.78%.
Regarding `Cc1cn(C2CC(O)C(CO)O2)c(=O)n(Cc2ccccc2)c1=O` (stereo not given), the Inhibition was 4.94% in the assay on Staphylococcus aureus; 6.87% with Acinetobacter baumannii; 7.7% in the assay with Escherichia coli; 11.99% in the assay on Klebsiella pneumoniae; 1.89% in the assay with Candida albicans; -13.31% in the assay on Cryptococcus neoformans.
As for `CCC/C(C)=C/c1ccc(CC)cn1`, the Inhibition in the assay on Staphylococcus aureus is 1.51%; in the assay with Acinetobacter baumannii, -4.3%; in the assay with Escherichia coli it was -16.08%; in the assay on Klebsiella pneumoniae, 8.87%; in the assay on Candida albicans, 3.23%; with Cryptococcus neoformans, 27.41%.
As for `Oc1ccccc1/N=C/c1c(O)ccc2ccccc12`, the Inhibition in the assay with Staphylococcus aureus is 7.8%; in the assay on Acinetobacter baumannii, -11.56%; in the assay with Escherichia coli it was 8.07%; in the assay on Klebsiella pneumoniae, 1.58%; in the assay on Candida albicans, 52.3%; with Cryptococcus neoformans, 25.14%.
As to `CCN(CC)CCNc1c(C)cc(CO)c(Cl)c1C.O=S(=O)(O)NC1CCCCC1`, the Inhibition with Staphylococcus aureus is 5.65%; with Acinetobacter baumannii it was -16.4%; in the assay on Escherichia coli, 16.33%; with Klebsiella pneumoniae it was 7.45%; in the assay with Candida albicans, 1.43%; in the assay with Cryptococcus neoformans, -0.32%.
As for `CCOc1ccc(NC(=O)Nc2cc(C(C)C)c(O)cc2C)cc1`, the Inhibition is 12.02% with Staphylococcus aureus; -0.68% in the assay with Acinetobacter baumannii; -2.75% with Escherichia coli; 20.87% in the assay with Klebsiella pneumoniae; 4.16% in the assay with Candida albicans; -21.1% with Cryptococcus neoformans.
Take `O=C1c2ccccc2C(=O)c2c(Nc3ccc(CCO)cc3)ccc(O)c21`: the Inhibition was 19.9% in the assay on Staphylococcus aureus; 1.68% with Acinetobacter baumannii; 9.39% with Escherichia coli; 4.66% with Klebsiella pneumoniae; -0.52% in the assay with Candida albicans; -4.75% in the assay with Cryptococcus neoformans.
`CC(=O)c1cc(O)c2ccccc2c1O`: the Inhibition is 4.01% with Staphylococcus aureus; -14.11% with Acinetobacter baumannii; 0.42% in the assay on Escherichia coli; 7.57% in the assay with Klebsiella pneumoniae; 24.1% with Candida albicans; 6.09% in the assay with Cryptococcus neoformans.
As to `O=[N+]([O-])c1ccc(/C=C\c2ccncc2)cc1`, the Inhibition was -4.43% in the assay on Staphylococcus aureus; 17.7% in the assay on Acinetobacter baumannii; -9.25% in the assay on Escherichia coli; 16.94% with Klebsiella pneumoniae; 3.43% in the assay with Candida albicans; -1.17% in the assay on Cryptococcus neoformans.
In the case of `N#C/C(=C\c1cc(O)c(O)c(O)c1)C(N)=O`, the Inhibition with Staphylococcus aureus was -3.49%; with Acinetobacter baumannii, 6.06%; in the assay on Escherichia coli, 5.21%; with Klebsiella pneumoniae, 9.86%; in the assay with Candida albicans it was 5.49%; in the assay with Cryptococcus neoformans, -11.36%.
As for `CC1CC(C)(C)C2=NCCN21` (stereo not given), the Inhibition was 12.73% in the assay with Staphylococcus aureus; -16.85% with Acinetobacter baumannii; 7.35% with Escherichia coli; 11.7% with Klebsiella pneumoniae; 5.23% with Candida albicans; -11% in the assay on Cryptococcus neoformans.
With `Cc1nc(C(N)=O)nc2ccccc12`, the Inhibition with Staphylococcus aureus was 17.26%; in the assay on Acinetobacter baumannii it was -10.29%; in the assay on Escherichia coli it was 6.82%; in the assay with Klebsiella pneumoniae it was 15.63%; in the assay on Candida albicans it was 0.61%; with Cryptococcus neoformans, 1.62%.
Regarding `CN(C)N1C(=O)c2c(Cl)c(Cl)c(Cl)c(Cl)c2C1=O`, the Inhibition in the assay on Staphylococcus aureus is 2.83%; in the assay with Acinetobacter baumannii it was 0.5%; in the assay with Escherichia coli, 6.02%; in the assay on Klebsiella pneumoniae, 6.84%; with Candida albicans, 1.54%; in the assay on Cryptococcus neoformans, 46.33%.
For `COCC(O)Cn1ccnc1[N+](=O)[O-]` (stereo not given) [MISONIDAZOLE], the Inhibition in the assay with Staphylococcus aureus is -3.32%; in the assay with Acinetobacter baumannii, 6.49%; in the assay on Escherichia coli, 6.97%; with Klebsiella pneumoniae, 11.9%; in the assay on Candida albicans it was 1.35%; in the assay on Cryptococcus neoformans it was -12.64%.
With `OCc1ncccc1O`, the Inhibition in the assay with Staphylococcus aureus was -1.04%; with Acinetobacter baumannii, -10.34%; in the assay on Escherichia coli, -5.68%; with Klebsiella pneumoniae, 25.51%; in the assay on Candida albicans it was 3.22%; in the assay on Cryptococcus neoformans, 0.67%.
Consider `CC(=O)Oc1ccc(C(c2ccc(OC(C)=O)cc2)c2ccccn2)cc1` [BISACODYL], for which the Inhibition with Staphylococcus aureus was 25.36%; in the assay with Acinetobacter baumannii it was -9.02%; in the assay on Escherichia coli, 15.4%; in the assay on Klebsiella pneumoniae it was 14.3%; in the assay with Candida albicans it was 0.53%; in the assay with Cryptococcus neoformans, -1.75%.
With `NC(=S)NC(=O)c1ccccc1`, the Inhibition with Staphylococcus aureus is 15.19%; in the assay with Acinetobacter baumannii, -5.77%; in the assay on Escherichia coli, 13.89%; in the assay on Klebsiella pneumoniae, 14.46%; with Candida albicans, 2.89%; in the assay with Cryptococcus neoformans, -5.13%.
Take `CC(=O)c1c(O)c(C)c(O)c2c1OC1=CC(=O)/C(=C(/C)N)C(=O)C12C` (stereo not given): the Inhibition in the assay with Staphylococcus aureus is -3.02%; in the assay on Acinetobacter baumannii, 6.34%; in the assay with Escherichia coli it was 8.14%; in the assay with Klebsiella pneumoniae, 14.26%; in the assay with Candida albicans it was 6.96%; in the assay on Cryptococcus neoformans it was -10.35%.
Turning to `Nc1ccc(C(=O)Nc2cccc(N)c2)cc1`, the Inhibition is 4.61% in the assay with Staphylococcus aureus; -10.29% in the assay on Acinetobacter baumannii; 5.56% in the assay with Escherichia coli; 4.23% in the assay with Klebsiella pneumoniae; 0.06% with Candida albicans; -9.54% in the assay on Cryptococcus neoformans.
With `COC(=O)C1=C(C)NC(C)=C(C(=O)OC)C(N2C(=O)CCC2=O)C1` (stereo not given), the Inhibition with Staphylococcus aureus was 18.88%; in the assay with Acinetobacter baumannii, 6.44%; with Escherichia coli, 0.27%; in the assay with Klebsiella pneumoniae, 9.26%; in the assay on Candida albicans, 2.3%; in the assay with Cryptococcus neoformans it was -2.75%.
